{
  "source": "the supplement of paper PMC11006884",
  "note": "Targets with a hit are over-represented here; the source holds about 6,500 in all. About 2% of all pairs of compound and target were hits. Unmarked numbers belong to inactive results.",
  "data": [
    {"compound": "COC(=O)C#Cc1ccccc1 [methyl 3-phenylpropiolate]", "assay": "log2 ratio of iodoacetamide-alkyne labeling of the cysteine site, DMSO over compound (competition); higher = stronger covalent engagement of the cysteine by the compound, active = 1 or more", "conditions": "500 µM; treatment time 1 h; system: HEK293T cell lysate", "procedure,_shortened": "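HEK293T lysate (2 mg/mL) was incubated with electrophile (500 µM) or vehicle for 1 h at ambient temperature and then with iodoacetamide alkyne for 1 h. Labelled proteins were clicked to sCIP-TMT reagents, pooled, digested, enriched on streptavidin and measured by Orbitrap Eclipse LC-MS/MS with FAIMS, with FragPipe quantification. The per-cysteine log2 competition ratio is mean control-channel reporter intensity over mean compound-channel reporter intensity. Across three replicates with duplicate channels, cysteines quantified in only one replicate were excluded.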", "values": [
      {"target": "KIDINS220 C867 (UniProt Q9ULH0)", "log2 ratio of iodoacetamide-alkyne labeling": 0.436},
      {"target": "TLN1 C2243 (UniProt Q9Y490)", "log2 ratio of iodoacetamide-alkyne labeling": 0.0807},
      {"target": "PUS7L C142 (UniProt Q9H0K6)", "log2 ratio of iodoacetamide-alkyne labeling": -0.0378},
      {"target": "UniProt Q9BYG3_C269", "log2 ratio of iodoacetamide-alkyne labeling": 0.771},
      {"target": "LSM7 C76 (UniProt Q9UK45)", "sequence (Q9UK45 whole entry, looked up)": "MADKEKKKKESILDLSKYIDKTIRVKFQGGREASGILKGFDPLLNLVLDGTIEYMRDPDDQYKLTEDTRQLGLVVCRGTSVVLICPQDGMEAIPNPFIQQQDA", "log2 ratio of iodoacetamide-alkyne labeling": 0.0557},
      {"target": "DDX20 C524 (UniProt Q9UHI6)", "sequence (Q9UHI6 whole entry, looked up)": "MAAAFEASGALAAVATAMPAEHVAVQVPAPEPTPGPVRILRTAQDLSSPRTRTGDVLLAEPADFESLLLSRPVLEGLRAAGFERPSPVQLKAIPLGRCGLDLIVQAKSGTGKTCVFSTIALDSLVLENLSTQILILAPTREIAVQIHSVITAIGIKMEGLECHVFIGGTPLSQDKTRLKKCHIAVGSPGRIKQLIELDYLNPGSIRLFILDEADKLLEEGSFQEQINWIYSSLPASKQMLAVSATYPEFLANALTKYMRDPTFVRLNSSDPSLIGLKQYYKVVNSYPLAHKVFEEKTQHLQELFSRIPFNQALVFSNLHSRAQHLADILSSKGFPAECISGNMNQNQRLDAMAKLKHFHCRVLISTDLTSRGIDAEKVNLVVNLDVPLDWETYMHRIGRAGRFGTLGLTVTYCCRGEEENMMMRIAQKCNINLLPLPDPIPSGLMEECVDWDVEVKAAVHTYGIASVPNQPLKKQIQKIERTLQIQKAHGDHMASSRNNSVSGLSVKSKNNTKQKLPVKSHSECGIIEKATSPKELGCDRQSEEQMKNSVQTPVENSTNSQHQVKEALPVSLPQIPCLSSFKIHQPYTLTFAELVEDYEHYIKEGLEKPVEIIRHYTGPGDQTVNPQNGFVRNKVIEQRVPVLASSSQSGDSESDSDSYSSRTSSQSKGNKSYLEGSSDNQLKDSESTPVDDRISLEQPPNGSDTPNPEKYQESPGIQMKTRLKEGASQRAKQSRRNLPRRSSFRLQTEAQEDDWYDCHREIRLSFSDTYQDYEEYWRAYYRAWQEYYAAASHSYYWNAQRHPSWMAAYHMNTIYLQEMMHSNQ", "log2 ratio of iodoacetamide-alkyne labeling": 0.6},
      {"target": "UniProt Q9H1B7_C385", "log2 ratio of iodoacetamide-alkyne labeling": 0.164},
      {"target": "GPATCH8 C569 (UniProt Q9UKJ3)", "log2 ratio of iodoacetamide-alkyne labeling": 0.815},
      {"target": "DLGAP4 C726 (UniProt Q9Y2H0)", "sequence (Q9Y2H0 whole entry, looked up)": "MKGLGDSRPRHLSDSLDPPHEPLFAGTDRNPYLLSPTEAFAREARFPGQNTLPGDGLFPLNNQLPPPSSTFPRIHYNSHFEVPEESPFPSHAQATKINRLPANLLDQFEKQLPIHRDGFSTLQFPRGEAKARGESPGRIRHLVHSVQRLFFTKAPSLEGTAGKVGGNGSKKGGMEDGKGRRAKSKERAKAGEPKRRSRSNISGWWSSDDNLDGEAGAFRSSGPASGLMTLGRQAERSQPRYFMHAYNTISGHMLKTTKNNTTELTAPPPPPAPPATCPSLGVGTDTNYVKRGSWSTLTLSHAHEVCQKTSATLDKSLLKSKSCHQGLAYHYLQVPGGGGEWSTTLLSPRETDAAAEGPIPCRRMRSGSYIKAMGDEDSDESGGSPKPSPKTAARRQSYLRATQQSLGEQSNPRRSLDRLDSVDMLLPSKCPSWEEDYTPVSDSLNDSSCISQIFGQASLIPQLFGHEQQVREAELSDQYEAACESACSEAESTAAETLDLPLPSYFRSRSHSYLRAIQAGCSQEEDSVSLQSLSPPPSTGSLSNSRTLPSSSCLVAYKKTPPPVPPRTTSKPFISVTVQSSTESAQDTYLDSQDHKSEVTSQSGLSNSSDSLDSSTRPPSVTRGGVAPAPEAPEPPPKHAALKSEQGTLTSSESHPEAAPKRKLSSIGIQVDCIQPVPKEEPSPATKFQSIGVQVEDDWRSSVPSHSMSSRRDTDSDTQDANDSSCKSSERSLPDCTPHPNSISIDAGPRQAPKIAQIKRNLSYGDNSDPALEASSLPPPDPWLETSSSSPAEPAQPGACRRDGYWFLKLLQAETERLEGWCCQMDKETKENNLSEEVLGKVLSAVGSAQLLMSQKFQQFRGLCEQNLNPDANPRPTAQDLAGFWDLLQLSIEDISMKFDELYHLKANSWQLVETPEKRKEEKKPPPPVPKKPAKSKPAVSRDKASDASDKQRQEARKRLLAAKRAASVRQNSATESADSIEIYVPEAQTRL", "log2 ratio of iodoacetamide-alkyne labeling": 0.74},
      {"target": "BAZ1B C953 (UniProt Q9UIG0)", "log2 ratio of iodoacetamide-alkyne labeling": "1.28 (active)"},
      {"target": "ITSN2 C810 (UniProt Q9NZM3)", "sequence (Q9NZM3 whole entry, looked up)": "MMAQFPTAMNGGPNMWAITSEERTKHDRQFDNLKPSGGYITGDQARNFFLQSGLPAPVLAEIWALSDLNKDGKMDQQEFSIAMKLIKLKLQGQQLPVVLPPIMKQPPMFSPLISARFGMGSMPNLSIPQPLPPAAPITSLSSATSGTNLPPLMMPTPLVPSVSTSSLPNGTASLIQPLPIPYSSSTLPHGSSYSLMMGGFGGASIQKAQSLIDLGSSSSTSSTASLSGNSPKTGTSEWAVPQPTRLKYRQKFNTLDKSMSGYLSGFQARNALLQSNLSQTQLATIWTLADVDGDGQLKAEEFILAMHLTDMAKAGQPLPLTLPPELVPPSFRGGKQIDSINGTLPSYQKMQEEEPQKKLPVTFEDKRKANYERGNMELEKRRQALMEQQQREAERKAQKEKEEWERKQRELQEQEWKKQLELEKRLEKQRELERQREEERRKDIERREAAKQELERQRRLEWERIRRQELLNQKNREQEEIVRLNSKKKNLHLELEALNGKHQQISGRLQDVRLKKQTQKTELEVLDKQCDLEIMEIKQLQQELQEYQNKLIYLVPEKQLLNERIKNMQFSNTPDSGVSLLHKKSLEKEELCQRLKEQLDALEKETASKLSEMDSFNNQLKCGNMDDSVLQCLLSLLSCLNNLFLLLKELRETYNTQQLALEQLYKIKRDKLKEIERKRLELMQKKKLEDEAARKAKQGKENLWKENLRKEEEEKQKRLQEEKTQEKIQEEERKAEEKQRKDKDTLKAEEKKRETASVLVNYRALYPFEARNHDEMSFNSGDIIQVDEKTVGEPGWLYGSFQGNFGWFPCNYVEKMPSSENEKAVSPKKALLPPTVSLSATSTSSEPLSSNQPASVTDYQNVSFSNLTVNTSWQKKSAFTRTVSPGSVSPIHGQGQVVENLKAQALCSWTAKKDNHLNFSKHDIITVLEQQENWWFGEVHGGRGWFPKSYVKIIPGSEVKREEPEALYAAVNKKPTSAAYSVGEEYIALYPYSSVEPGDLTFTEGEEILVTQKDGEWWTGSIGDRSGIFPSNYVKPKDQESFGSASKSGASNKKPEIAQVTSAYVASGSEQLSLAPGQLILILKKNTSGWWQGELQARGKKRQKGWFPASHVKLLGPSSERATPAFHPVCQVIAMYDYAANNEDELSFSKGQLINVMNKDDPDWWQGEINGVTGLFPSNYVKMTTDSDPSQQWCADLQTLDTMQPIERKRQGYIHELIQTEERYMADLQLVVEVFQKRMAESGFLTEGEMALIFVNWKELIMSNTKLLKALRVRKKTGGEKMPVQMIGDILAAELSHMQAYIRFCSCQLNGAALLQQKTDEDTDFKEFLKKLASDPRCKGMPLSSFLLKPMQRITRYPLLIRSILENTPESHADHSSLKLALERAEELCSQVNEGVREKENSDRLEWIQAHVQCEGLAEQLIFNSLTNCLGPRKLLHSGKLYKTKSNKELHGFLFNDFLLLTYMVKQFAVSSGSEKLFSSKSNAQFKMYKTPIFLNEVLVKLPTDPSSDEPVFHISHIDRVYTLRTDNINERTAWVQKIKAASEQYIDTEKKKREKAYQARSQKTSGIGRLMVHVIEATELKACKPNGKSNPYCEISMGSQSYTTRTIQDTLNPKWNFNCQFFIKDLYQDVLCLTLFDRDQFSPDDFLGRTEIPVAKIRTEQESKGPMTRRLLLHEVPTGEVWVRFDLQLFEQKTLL", "log2 ratio of iodoacetamide-alkyne labeling": 0.0149},
      {"target": "MAGED2 C516 (UniProt Q9UNF1)", "log2 ratio of iodoacetamide-alkyne labeling": 0.293},
      {"target": "BICC1 C621 (UniProt Q9H694)", "log2 ratio of iodoacetamide-alkyne labeling": 0.525},
      {"target": "SEC63 C366 (UniProt Q9UGP8)", "log2 ratio of iodoacetamide-alkyne labeling": -0.163},
      {"target": "RAB3GAP2 C67 (UniProt Q9H2M9)", "sequence (Q9H2M9 whole entry, looked up)": "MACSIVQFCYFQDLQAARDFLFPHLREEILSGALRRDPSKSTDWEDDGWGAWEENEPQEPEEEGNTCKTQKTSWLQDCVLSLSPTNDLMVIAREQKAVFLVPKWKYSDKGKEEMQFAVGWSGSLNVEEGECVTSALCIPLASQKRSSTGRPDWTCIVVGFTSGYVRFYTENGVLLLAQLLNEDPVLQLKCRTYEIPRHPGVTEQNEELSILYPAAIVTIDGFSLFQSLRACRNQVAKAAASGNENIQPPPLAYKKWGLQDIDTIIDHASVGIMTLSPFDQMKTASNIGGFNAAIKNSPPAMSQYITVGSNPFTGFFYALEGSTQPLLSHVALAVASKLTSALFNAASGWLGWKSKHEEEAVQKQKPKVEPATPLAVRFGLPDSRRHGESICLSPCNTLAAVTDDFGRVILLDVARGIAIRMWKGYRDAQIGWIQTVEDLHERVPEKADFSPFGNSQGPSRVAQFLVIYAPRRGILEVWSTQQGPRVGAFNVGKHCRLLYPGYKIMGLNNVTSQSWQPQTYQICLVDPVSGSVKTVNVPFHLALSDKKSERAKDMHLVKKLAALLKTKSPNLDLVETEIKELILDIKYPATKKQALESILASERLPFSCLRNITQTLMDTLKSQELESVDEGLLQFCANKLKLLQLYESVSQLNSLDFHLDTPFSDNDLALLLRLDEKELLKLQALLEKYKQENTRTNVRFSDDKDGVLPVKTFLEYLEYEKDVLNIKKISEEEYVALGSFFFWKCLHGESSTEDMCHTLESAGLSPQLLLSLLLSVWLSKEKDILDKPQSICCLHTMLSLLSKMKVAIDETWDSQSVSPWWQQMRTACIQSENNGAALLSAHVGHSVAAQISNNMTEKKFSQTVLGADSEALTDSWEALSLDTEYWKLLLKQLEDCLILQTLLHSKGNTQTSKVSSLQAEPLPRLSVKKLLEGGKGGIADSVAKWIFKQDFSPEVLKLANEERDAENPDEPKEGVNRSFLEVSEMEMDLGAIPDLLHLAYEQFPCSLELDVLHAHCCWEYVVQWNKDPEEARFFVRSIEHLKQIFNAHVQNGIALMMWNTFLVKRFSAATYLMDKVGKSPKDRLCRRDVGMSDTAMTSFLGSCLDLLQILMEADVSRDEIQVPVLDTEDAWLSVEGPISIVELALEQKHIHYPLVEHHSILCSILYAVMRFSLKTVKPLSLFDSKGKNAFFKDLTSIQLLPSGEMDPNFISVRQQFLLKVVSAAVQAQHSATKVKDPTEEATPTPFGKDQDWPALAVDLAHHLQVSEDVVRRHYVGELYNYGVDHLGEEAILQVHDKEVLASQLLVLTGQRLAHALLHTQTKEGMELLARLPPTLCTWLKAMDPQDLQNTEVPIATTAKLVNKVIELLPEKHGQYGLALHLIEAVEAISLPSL", "log2 ratio of iodoacetamide-alkyne labeling": 0.306},
      {"target": "SRRM2 C1480 (UniProt Q9UQ35)", "log2 ratio of iodoacetamide-alkyne labeling": 0.319},
      {"target": "UniProt Q9BXJ9_C465", "log2 ratio of iodoacetamide-alkyne labeling": 0.109}
    ]}
  ]
}
